# Measurements as given in PubChem BioAssay (EPA / NIEHS).
# Values joined by “and” are separate entries in the source; they are usually repeats but may differ in a detail not shown here. Equal values may be shown once. More than one record can exist for a structure, and the calls need not agree. Active and inactive are the calls of the source. How the source made its calls: active means hit-call score of the fitted dose curve at least 0.9, where 1 is the maximum; inactive means score below 0.9.
# How the values were obtained:
# [1] = ATG_EGR_CIS: Attagene CIS-FACTORIAL HepG2 Assay for human Early Growth Response 1 (EGR1) (AID 2282938); conditions: HepG2 Attagene CIS-FACTORIAL EGR reporter mRNA; actives raise or lower the signal
# Procedure, shortened: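 After 24 h compound exposure, RNA from reporter-transfected HepG2 cells was reverse-transcribed, PCR-amplified, fluorescently labelled and resolved by capillary electrophoresis. EGR1 reporter transcript changes, up or down, were fitted against DMSO, reflecting endogenous transcription-factor activity.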
# [2] = ATG_M_19_CIS: Attagene CIS-FACTORIAL HepG2 Assay for M19 Transcription Factor (Internal Marker) (AID 2282939); conditions: HepG2 Attagene CIS-FACTORIAL M19 internal marker reporter; actives raise or lower the signal
# Procedure, shortened: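 In this multiplexed cell assay, transiently transfected HepG2 reporter units report endogenous transcription-factor activity; after 24 hours of treatment, labelled reporter cDNA fragments are quantified by capillary electrophoresis and fitted bidirectionally against DMSO.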
# [3] = ATG_ERE_CIS: Attagene CIS-FACTORIAL HepG2 Assay for Estrogen Response Element (ERE) (AID 2282940); conditions: HepG2 ERE cis-reporter, Attagene RNA transcript; actives raise or lower the signal
# Procedure, shortened: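 Measuring endogenous transcription factor output, the assay doses transfected HepG2 cells for 24 hours and quantifies reporter transcripts by fluorescent RT-PCR and capillary electrophoresis, with DMSO as baseline.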
# [4] = ATG_Ets_CIS: Attagene CIS-FACTORIAL HepG2 Assay for human Erythroblast Transformation Specific (ETS) (AID 2282941); conditions: HepG2 ETS cis-reporter transcription; AC50: actives raise or lower the signal unless noted; outcome: actives raise or lower the signal unless noted
# Procedure, shortened: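 After transient cis-reporter transfection, HepG2 cells receive test chemical for 24 h. Reporter mRNA levels, measured by RT-PCR and capillary electrophoresis fluorescence, are analysed bidirectionally relative to the DMSO baseline.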
# [5] = target: Hepatocyte nuclear factor 3-beta (Homo sapiens) (UniProt Q9Y261); assay: ATG_FoxA2_CIS: Attagene CIS-FACTORIAL HepG2 Assay for human Forkhead box A2 (FOXA2) (AID 2282942); conditions: HepG2 cis-reporter transcription factor activity, 24 h; actives raise or lower the signal
# Procedure, shortened: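 Endogenous transcription factor activity is captured via cis-element-driven reporter transcripts in transfected HepG2. Total RNA taken at 24 h post-dosing; labelled RT-PCR products resolved by capillary electrophoresis. Gain or loss fitted versus DMSO.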
# [6] = ATG_GATA_CIS: Attagene CIS-FACTORIAL HepG2 Assay for human GATA Binding Protein (AID 2282944); conditions: HepG2 GATA cis-element reporter, Attagene multiplex mRNA; actives raise or lower the signal
# Procedure, shortened: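 Measures endogenous transcription factor-driven reporter mRNA in HepG2 cells transiently carrying cis-regulated constructs. 24 h dosing; RNA via oligo(dT) reverse transcription, PCR, HpaI digestion, capillary electrophoresis; fitted relative to DMSO.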
# [7] = ATG_GLI_CIS: Attagene CIS-FACTORIAL HepG2 Assay for human Zinc Finger Protein GLI1 (AID 2282945); conditions: HepG2, Attagene cis-factorial reporter mRNA, GLI element; actives raise or lower the signal
# Procedure, shortened: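 HepG2 cells transiently transfected with cis-promoter multiplexed reporter units report endogenous transcription factor activity. After 24 h chemical exposure, reporter mRNA was quantified by RT-PCR, 6-FAM labelling, HpaI digestion and capillary electrophoresis, with bidirectional fitting against DMSO.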
# [8] = ATG_GRE_CIS: Attagene CIS-FACTORIAL HepG2 Assay for human Glucocorticoid Response Elements (GRE) (AID 2282947); conditions: HepG2 GRE cis-reporter, Attagene multiplex mRNA; AC50: actives raise or lower the signal unless noted; outcome: actives raise or lower the signal unless noted
# Procedure, shortened: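 HepG2 cells transiently transfected with multiple cis-promoter reporter units measure endogenous TF activity; 24 h compound exposure. Reporter mRNA quantified by RT-PCR, FAM labelling, HpaI digestion and capillary electrophoresis; bidirectional fit vs DMSO baseline.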
# [9] = ATG_M_32_CIS: Attagene CIS-FACTORIAL HepG2 Assay for M32 Transcription Factor (Internal Marker) (AID 2282949); conditions: HepG2 Attagene cis-factorial M32 reporter, mRNA; actives raise or lower the signal;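 further: background control marker of the multiplexed CIS panel rather than a real target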
# Procedure, shortened: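 Following 24 h chemical exposure of HepG2 cells transiently expressing cis-promoter reporter constructs, reporter transcript levels were determined by RT-PCR with fluorescent labelling and capillary electrophoresis, then fitted bidirectionally against DMSO.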
# [10] = ATG_M_06_CIS: Attagene CIS-FACTORIAL HepG2 Assay for M06 Transcription Factor (Internal Marker) (AID 2282950); conditions: HepG2 Attagene CIS-FACTORIAL M06 internal marker reporter; actives raise or lower the signal
# Procedure, shortened: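 One of many multiplexed endpoints: HepG2 reporter mRNA after 24 h dosing, detected by RT-PCR and capillary electrophoresis fluorescence; gain or loss of signal analysed against DMSO.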
# [11] = target: Hypoxia-inducible factor 1-alpha (Homo sapiens) (UniProt Q16665); assay: ATG_HIF1a_CIS: Attagene CIS-FACTORIAL HepG2 Assay for human Hypoxia Inducible Factor 1 (HIF1A) (AID 2282951); conditions: HepG2 Attagene cis-factorial HIF1a reporter transcription; actives raise or lower the signal
# Procedure, shortened: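 Activity is fitted in both directions relative to DMSO. Reporter transcripts are read by RT-PCR, fluorescent primer extension and capillary electrophoresis after 24 h chemical treatment. The cells are HepG2 carrying transiently transfected cis-element-driven reporter units responding to endogenous factors.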
# [12] = target: Heat shock factor protein 1 (Homo sapiens) (UniProt Q00613); assay: ATG_HSE_CIS: Attagene CIS-FACTORIAL HepG2 Assay for human Heat Shock Transcription Factor 1 (HSE) (AID 2282953); conditions: HepG2 HSE cis-reporter, Attagene RNA transcription; actives raise or lower the signal
# Procedure, shortened: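 Using HepG2 with transfected cis-driven reporter constructs, compound effects on endogenous factor activity are scored as reporter mRNA change at 24 h. Detection: RT-PCR, HpaI digestion, capillary electrophoresis; bidirectional fitting to DMSO.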
# [13] = ATG_MRE_CIS: Attagene CIS-FACTORIAL HepG2 Assay for human Metal Responsive Element (MRE) (AID 2282954); conditions: HepG2 MRE cis-reporter transcription, Attagene multiplex; actives raise or lower the signal
# Procedure, shortened: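 HepG2 cells transiently transfected with multiple cis-element reporter units measure endogenous MTF1-driven transcription. After 24 h compound exposure, reporter mRNA is quantified by RT-PCR with 6-FAM labelling, HpaI digestion and capillary electrophoresis; bidirectional fits versus DMSO.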
# [14] = target: Paired box protein Pax-6 (Homo sapiens) (UniProt P26367); assay: ATG_Pax6_CIS: Attagene CIS-FACTORIAL HepG2 Assay for human Paired Box 6 (PAX6) (AID 2282956); conditions: HepG2 CIS-FACTORIAL PAX6 reporter transcription, RNA readout; actives raise or lower the signal
# Procedure, shortened: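 After twenty-four hours of chemical exposure, transfected HepG2 cells are harvested for RNA. Cis-promoter reporter transcripts are amplified, fluorescently labelled and sized by capillary electrophoresis, with gain and loss of signal scored against DMSO.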
# [15] = ATG_PXRE_CIS: Attagene CIS-FACTORIAL HepG2 Assay for human Pregnane X Receptor Element (PXRE) (AID 2282957); conditions: HepG2 Attagene CIS-FACTORIAL PXRE reporter, mRNA; actives raise or lower the signal
# Procedure, shortened: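 Transiently transfected HepG2 cells were dosed and incubated for 24 h. RNA was then isolated, DNase-treated, reverse-transcribed and reporter sequences amplified. Labeled, HpaI-digested fragments were quantified by capillary electrophoresis against DMSO.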
# [16] = ATG_FoxO_CIS: Attagene CIS-FACTORIAL HepG2 Assay for human Forkhead box O (FoxO) (AID 2282943); conditions: HepG2 Attagene cis-reporter, FoxO element, mRNA; actives raise or lower the signal
# Procedure, shortened: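 Values reflect reporter mRNA induction or loss in HepG2 cells 24 h post-dosing, fitted bidirectionally with DMSO as negative control and baseline. Detection used RT-PCR and fluorescence capillary electrophoresis.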
# [17] = target: Bile acid receptor (Homo sapiens) (UniProt Q96RI1); assay: ATG_IR1_CIS: Attagene CIS-FACTORIAL HepG2 Assay for human Nuclear Receptor Subfamily 1 Group H Member 4 (NR1H4), IR1 submotif (AID 2282946); conditions: IR1 reporter transcription, actives raise or lower the signal
# Procedure, shortened: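 Transient MRTU transfection, HepG2; 24 h dosing; RNA → RT-PCR → 6-FAM primer extension → HpaI digest → capillary electrophoresis fluorescence. Gain/loss of signal fitted relative to DMSO.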
# [18] = ATG_ISRE_CIS: Attagene CIS-FACTORIAL HepG2 Assay for human Interferon Regulatory Factor 1 (IRF1) binding to an Interferon-Stimulated Response Element (ISRE) (AID 2282948); conditions: HepG2 ISRE cis-reporter (Attagene), mRNA transcription readout; actives raise or lower the signal
# Procedure, shortened: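 Quantitation relies on labelled RT-PCR fragments separated by capillary electrophoresis. Human HepG2 cells bearing cis-promoter reporter constructs were treated 24 h; DMSO served as baseline for bidirectional fitting.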
# [19] = target: Hepatocyte nuclear factor 6 (Homo sapiens) (UniProt Q9UBC0); assay: ATG_HNF6_CIS: Attagene CIS-FACTORIAL HepG2 Assay for human Hepatocyte Nuclear Factor 6 (HNF6) (AID 2282952); conditions: HepG2 Attagene cis-factorial HNF6 reporter transcription; actives raise or lower the signal
# Procedure, shortened: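 Reporter mRNA induction or loss in HepG2 after 24 h exposure; transient cis-MRTU transfection; fragments quantified by capillary electrophoresis; bidirectional analysis, DMSO as negative control.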
# [20] = ATG_PBREM_CIS: Attagene CIS-FACTORIAL HepG2 Assay for human Phenobarbital-responsive Enhancer Module (PBREM) (AID 2282955); conditions: HepG2 PBREM cis-reporter, Attagene multiplexed transcription; actives raise or lower the signal
# Procedure, shortened: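 Endogenous transcription factor activity was read from reporter transcripts in transiently transfected human HepG2 liver cells after 24 h dosing. RT-PCR products were fluorescently labelled, HpaI-cut and sized by capillary electrophoresis; activity fitted bidirectionally against DMSO baseline.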
# Hepatocyte nuclear factor 3-beta (Homo sapiens), sequence (Q9Y261 whole entry, looked up): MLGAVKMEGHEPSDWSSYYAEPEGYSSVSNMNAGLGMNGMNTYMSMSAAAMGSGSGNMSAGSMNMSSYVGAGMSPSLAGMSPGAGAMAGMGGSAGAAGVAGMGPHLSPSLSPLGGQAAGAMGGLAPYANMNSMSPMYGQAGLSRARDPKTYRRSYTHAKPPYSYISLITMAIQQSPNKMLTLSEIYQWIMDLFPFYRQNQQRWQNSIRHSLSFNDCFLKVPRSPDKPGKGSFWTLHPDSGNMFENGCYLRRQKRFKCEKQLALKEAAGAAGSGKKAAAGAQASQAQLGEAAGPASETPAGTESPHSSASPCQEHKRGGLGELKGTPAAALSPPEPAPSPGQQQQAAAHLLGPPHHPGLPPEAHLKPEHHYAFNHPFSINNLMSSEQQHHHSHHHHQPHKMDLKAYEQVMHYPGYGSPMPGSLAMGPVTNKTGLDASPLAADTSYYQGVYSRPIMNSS
# Heat shock factor protein 1 (Homo sapiens), sequence (Q00613 whole entry, looked up): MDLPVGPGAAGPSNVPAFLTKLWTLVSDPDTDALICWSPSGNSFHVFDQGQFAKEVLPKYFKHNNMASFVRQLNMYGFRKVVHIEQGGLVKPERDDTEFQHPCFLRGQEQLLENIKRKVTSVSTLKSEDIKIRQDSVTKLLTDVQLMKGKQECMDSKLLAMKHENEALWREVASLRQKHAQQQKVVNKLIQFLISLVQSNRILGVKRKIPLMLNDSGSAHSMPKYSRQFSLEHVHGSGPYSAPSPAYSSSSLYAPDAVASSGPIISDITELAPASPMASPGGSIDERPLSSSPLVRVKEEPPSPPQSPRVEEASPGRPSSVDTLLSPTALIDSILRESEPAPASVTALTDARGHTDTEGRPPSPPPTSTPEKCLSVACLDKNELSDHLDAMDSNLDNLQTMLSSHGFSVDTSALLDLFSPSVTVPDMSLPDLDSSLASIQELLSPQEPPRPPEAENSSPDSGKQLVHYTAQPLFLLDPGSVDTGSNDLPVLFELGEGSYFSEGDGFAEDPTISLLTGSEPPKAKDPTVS
# Hypoxia-inducible factor 1-alpha (Homo sapiens), sequence (Q16665 whole entry, looked up): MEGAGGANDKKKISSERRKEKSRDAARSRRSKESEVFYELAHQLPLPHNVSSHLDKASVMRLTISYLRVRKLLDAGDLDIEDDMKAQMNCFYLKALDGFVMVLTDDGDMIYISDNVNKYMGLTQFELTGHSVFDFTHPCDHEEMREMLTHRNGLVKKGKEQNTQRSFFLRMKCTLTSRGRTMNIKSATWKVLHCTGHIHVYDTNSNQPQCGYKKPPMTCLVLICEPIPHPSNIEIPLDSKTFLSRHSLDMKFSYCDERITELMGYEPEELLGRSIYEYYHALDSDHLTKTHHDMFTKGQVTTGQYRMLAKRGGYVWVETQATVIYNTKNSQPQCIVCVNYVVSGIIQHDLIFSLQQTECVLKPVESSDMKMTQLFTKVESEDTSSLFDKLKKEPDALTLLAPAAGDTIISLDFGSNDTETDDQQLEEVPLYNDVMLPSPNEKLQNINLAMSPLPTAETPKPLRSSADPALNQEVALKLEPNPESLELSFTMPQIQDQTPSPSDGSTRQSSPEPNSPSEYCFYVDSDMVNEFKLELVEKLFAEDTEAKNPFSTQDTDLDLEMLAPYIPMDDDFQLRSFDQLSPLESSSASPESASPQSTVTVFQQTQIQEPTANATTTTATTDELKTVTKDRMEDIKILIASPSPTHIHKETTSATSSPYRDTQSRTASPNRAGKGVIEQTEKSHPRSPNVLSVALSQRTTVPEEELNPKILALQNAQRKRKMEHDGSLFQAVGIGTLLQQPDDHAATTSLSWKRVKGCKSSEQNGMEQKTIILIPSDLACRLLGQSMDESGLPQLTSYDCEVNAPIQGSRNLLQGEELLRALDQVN
# Hepatocyte nuclear factor 6 (Homo sapiens), sequence (Q9UBC0 whole entry, looked up, the tested form may be a part): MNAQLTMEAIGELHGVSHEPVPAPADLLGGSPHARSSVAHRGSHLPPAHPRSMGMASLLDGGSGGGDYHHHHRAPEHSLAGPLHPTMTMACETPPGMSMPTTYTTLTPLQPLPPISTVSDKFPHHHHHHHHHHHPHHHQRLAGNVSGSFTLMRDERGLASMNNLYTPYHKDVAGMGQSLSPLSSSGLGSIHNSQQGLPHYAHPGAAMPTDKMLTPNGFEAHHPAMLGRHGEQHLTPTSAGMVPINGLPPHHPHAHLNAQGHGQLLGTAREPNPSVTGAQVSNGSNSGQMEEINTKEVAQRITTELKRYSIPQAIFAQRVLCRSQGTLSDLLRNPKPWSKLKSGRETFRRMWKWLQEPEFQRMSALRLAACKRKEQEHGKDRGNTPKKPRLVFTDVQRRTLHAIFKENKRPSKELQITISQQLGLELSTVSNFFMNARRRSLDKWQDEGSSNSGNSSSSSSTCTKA
# Bile acid receptor (Homo sapiens), sequence (Q96RI1 whole entry, looked up): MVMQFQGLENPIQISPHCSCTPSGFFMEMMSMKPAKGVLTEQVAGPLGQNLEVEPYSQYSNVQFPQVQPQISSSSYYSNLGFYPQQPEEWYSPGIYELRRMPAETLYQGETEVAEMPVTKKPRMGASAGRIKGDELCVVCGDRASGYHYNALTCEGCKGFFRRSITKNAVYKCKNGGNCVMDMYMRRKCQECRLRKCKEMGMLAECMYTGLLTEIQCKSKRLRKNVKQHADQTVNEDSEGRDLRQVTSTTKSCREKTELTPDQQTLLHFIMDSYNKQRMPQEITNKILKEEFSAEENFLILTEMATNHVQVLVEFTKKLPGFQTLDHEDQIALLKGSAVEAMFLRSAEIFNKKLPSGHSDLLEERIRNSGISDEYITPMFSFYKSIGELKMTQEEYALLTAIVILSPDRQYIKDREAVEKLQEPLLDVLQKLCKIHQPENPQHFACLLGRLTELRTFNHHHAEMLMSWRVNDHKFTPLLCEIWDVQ
# Paired box protein Pax-6 (Homo sapiens), sequence (P26367 whole entry, looked up): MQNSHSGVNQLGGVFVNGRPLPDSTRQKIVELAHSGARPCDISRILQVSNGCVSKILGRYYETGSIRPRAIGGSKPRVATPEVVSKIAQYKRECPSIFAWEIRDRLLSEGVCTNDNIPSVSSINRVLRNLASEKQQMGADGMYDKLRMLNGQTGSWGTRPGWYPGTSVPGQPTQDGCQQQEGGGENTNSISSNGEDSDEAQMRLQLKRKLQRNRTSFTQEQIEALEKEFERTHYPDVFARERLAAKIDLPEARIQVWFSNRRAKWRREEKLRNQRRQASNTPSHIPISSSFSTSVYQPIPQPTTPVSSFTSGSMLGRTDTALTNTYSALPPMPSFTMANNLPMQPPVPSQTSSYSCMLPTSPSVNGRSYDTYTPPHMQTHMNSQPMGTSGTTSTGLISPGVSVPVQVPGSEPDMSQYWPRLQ
structure (smiles),measurement,setting,value
C=C(c1ccc(C(=O)O)cc1)c1cc2c(cc1C)C(C)(C)CCC2(C)C,AC50,[1],11.1 µM (active)
same,outcome,[1],inactive
same,AC50,[2],34.1 µM (active)
same,outcome,[2],inactive
same,AC50,[3],0.0545 µM (active)
same,outcome,[3],inactive
same,outcome,[4],inactive
same,outcome,[5],inactive
same,AC50,[6],35.6 µM (active)
same,outcome,[6],inactive
same,AC50,[7],28.6 µM (active)
same,outcome,[7],inactive
same,outcome,[8],inactive
same,AC50,[9],32.2 µM (active)
same,outcome,[9],inactive
same,outcome,[10],inactive
same,outcome,[11],inactive
same,AC50,[12],16.2 µM (active) and 27.9 µM (active)
same,AC50,[13],13.8 µM (active) and 23 µM (active)
same,AC50,[14],14.9 µM (active) and 25.3 µM (active)
same,AC50,[15],0.154 µM (active)
same,outcome,[15],inactive
CCc1ccccc1O,outcome,[1],inactive
same,outcome,[2],inactive
same,outcome,[3],inactive
same,outcome,[4],inactive
same,outcome,[5],inactive
same,outcome,[16],inactive
same,outcome,[6],inactive
same,outcome,[7],inactive
same,outcome,[17],inactive
same,outcome,[8],inactive
same,outcome,[18],inactive
same,outcome,[9],inactive
same,outcome,[10],inactive
same,outcome,[11],inactive
same,outcome,[19],inactive
same,outcome,[12],inactive
same,outcome,[13],inactive
same,outcome,[20],inactive
same,outcome,[14],inactive
same,AC50,[15],10.8 µM (active)
COC(=O)CC(C(C)=O)C(=O)OC (configuration not stated),outcome,[1],inactive
same,outcome,[2],inactive
same,outcome,[3],inactive
same,outcome,[4],inactive
same,outcome,[5],inactive
same,outcome,[16],inactive
same,outcome,[6],inactive
same,outcome,[7],inactive
same,outcome,[17],inactive
same,outcome,[8],inactive
same,outcome,[18],inactive
same,outcome,[9],inactive
same,outcome,[10],inactive
same,outcome,[11],inactive
same,outcome,[19],inactive
same,outcome,[12],inactive
same,outcome,[13],inactive
same,outcome,[20],inactive
same,outcome,[14],inactive
same,outcome,[15],inactive
FC(F)(F)C1(F)C(F)(F)C(F)(F)C(F)(F)C1(F)F,outcome,[1],inactive
same,outcome,[2],inactive
same,outcome,[3],inactive
same,outcome,[4],inactive
same,outcome,[5],inactive
same,outcome,[16],inactive
same,outcome,[6],inactive
same,outcome,[7],inactive
same,outcome,[17],inactive
same,outcome,[8],inactive
same,outcome,[18],inactive
same,outcome,[9],inactive
same,outcome,[10],inactive
same,outcome,[11],inactive
same,outcome,[19],inactive
same,outcome,[12],inactive
same,outcome,[13],inactive
same,outcome,[20],inactive
same,outcome,[14],inactive
same,outcome,[15],inactive
c1cc2cccc3c4cccc5cccc(c(c1)c23)c54,outcome,[1],inactive
same,outcome,[2],inactive
same,outcome,[3],inactive
same,outcome,[4],inactive
same,outcome,[5],inactive
same,outcome,[16],inactive
same,outcome,[6],inactive
same,outcome,[7],inactive
same,outcome,[17],inactive
same,outcome,[8],inactive
same,outcome,[18],inactive
same,outcome,[9],inactive
same,outcome,[10],inactive
same,outcome,[11],inactive
same,outcome,[19],inactive
same,outcome,[12],inactive
same,outcome,[13],inactive
same,outcome,[20],inactive
same,outcome,[14],inactive
same,outcome,[15],inactive
FC(F)(F)N1C(F)(F)C(F)(F)OC(F)(F)C1(F)F,outcome,[1],inactive
same,outcome,[2],inactive
same,outcome,[3],inactive
same,outcome,[4],inactive
same,outcome,[5],inactive
same,outcome,[16],inactive
same,outcome,[6],inactive
same,outcome,[7],inactive
same,outcome,[17],inactive
same,outcome,[8],inactive
same,outcome,[18],inactive
same,outcome,[9],inactive
same,outcome,[10],inactive
same,outcome,[11],inactive
same,outcome,[19],inactive
same,outcome,[12],inactive
same,outcome,[13],inactive
same,outcome,[20],inactive
same,outcome,[14],inactive
same,outcome,[15],inactive
